Eight compounds from PubChem BioAssay (NCATS) can be followed below.

The structures appear in SMILES notation. Values joined by “and” are separate entries in the source; they are usually repeats but may differ in a detail not shown here. Identical values can stand only once. Results filed as inconclusive are left out. Active and inactive are the calls of the source. Calls follow the shape of the dose curve; as a rule, active = well fitted curve in the direction sought with a large enough effect; inconclusive = small, poorly fitted or top-dose-only effect, or another doubt; inactive = no such curve, though single readings can be large; an effect the other way counts as inactive or inconclusive.

A short description of assay [1]: qHTS of pediatric cancer cell lines to identify multiple opportunities for drug repurposing: Primary screen for BT-37 cells (AID 1347094). Also: potency is read from the fitted curve at half-maximal effect. The note with it: BT-37 viability, CellTiter-Glo luminescence, 48 h; series mostly up to 57.3 µM. The gist of the method: (§1)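 Viability was measured as metabolically active cells after 48 hours of treatment, read by CellTiter-Glo luminescence. Compounds were tested at multiple final concentrations, giving concentration-response curves.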
For orientation: Quantitative high-throughput screening tests each substance at several concentrations.

Assay [2] is described as follows: qHTS of pediatric cancer cell lines to identify multiple opportunities for drug repurposing: Primary screen for NB-EBc1 cells (AID 1347095). Also: potency is read from the fitted curve at half-maximal effect. The note with it: NB-EBc1 neuroblastoma viability, CellTiter-Glo luminescence, 48 h; series mostly up to 46 µM. In short, it runs like this: as §1
A short description of assay [3]: qHTS of pediatric cancer cell lines to identify multiple opportunities for drug repurposing: Primary screen for Saos-2 cells (AID 1347097). Also: nearly all actives have a fitted effect of over 40% in size. Also: potency is read from the fitted curve at half-maximal effect. The note with it: Saos-2 viability, CellTiter-Glo ATP luminescence, 48 h; series mostly up to 46 µM. The gist of the method: as §1
Assay [4] in a line: qHTS of pediatric cancer cell lines to identify multiple opportunities for drug repurposing: Primary screen for NB1643 cells (AID 1347099). Also: nearly all actives have a fitted effect of over 50% in size. Also: potency is read from the fitted curve at half-maximal effect. The note with it: NB1643 neuroblastoma viability, CellTiter-Glo luminescence, 48 h; series mostly up to 46 µM. The gist of the method: as §1
Assay [5] in a line: qHTS of pediatric cancer cell lines to identify multiple opportunities for drug repurposing: Primary screen for LAN-5 cells (AID 1347100). Also: potency is read from the fitted curve at half-maximal effect. The note with it: LAN-5 neuroblastoma viability, CellTiter-Glo luminescence, 48 h; series mostly up to 46 µM. In short, it runs like this:
(§2)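 Cells (500-1,000/well) in growth media were settled 5 h at 37 degrees C, then given compounds for 48 h. Viability was read as CellTiter-Glo luminescence. Primary runs used MIPE at 11 points (0.78 nM-46 µM) and NPC at 8 points (0.59 nM-46 µM); follow-ups used 11 points.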

Assay [6] can be described thus: qHTS of pediatric cancer cell lines to identify multiple opportunities for drug repurposing: Primary screen for BT-12 cells (AID 1347101). Also: nearly all actives have a fitted effect of over 25% in size. Also: potency is read from the fitted curve at half-maximal effect. The note with it: BT-12 viability, CellTiter-Glo luminescence, 48 h; series mostly up to 57.3 µM. In short, it runs like this: (§3)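 Cells (500-1,000/well) rested 5 h, then received compounds for 48 h; metabolically active cells were measured by CellTiter-Glo luminescence. Final concentrations spanned up to 46 µM (MIPE, 11-point) or 0.59 nM-46 µM (NPC, 8-point) in primary screens, 11-point in follow-ups.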

A short description of assay [7]: qHTS of pediatric cancer cell lines to identify multiple opportunities for drug repurposing: Primary screen for OHS-50 cells (AID 1347103). Also: nearly all actives have a fitted effect of over 40% in size. Also: potency is read from the fitted curve at half-maximal effect. The note with it: OHS-50 osteosarcoma viability, CellTiter-Glo luminescence, 48 h; series mostly up to 57.3 µM. In short, it runs like this: as §3
The nature of assay [8]: qHTS of pediatric cancer cell lines to identify multiple opportunities for drug repurposing: Primary screen for RD cells (AID 1347104). Also: nearly all actives have a fitted effect of over 55% in size. Also: potency is read from the fitted curve at half-maximal effect. The conditions noted are these: RD rhabdomyosarcoma viability, CellTiter-Glo luminescence, 48 h; series mostly up to 46 µM. In short, it runs like this: as §1
Assay [9] in a line: qHTS of pediatric cancer cell lines to identify multiple opportunities for drug repurposing: Primary screen for Rh30 cells (AID 1347107). Also: nearly all actives have a fitted effect of over 75% in size. The conditions noted are these: Rh30 rhabdomyosarcoma viability, CellTiter-Glo luminescence, 48 h; series mostly up to 46 µM. In short, it runs like this:
as §2

Assay [10] is described as follows: qHTS of pediatric cancer cell lines to identify multiple opportunities for drug repurposing: Confirmatory screen for NB1643 cells (AID 1347109). Also: potency is read from the fitted curve at half-maximal effect; nearly all actives have a fitted effect of over 45% in size. The conditions noted are these: NB1643 neuroblastoma cell viability; series mostly up to 45.9 µM. The gist of the method:
as §2

Assay [11] in a line: qHTS of pediatric cancer cell lines to identify multiple opportunities for drug repurposing: Confirmatory screen for A673 cells (AID 1347110).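 Also: cells exposed to compound for 48 h before the viability read; nearly all actives have a fitted effect of over 65% in size.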 Also: potency is read from the fitted curve at half-maximal effect. The note with it: A673 Ewing sarcoma cell viability; series mostly up to 45.9 µM. The gist of the method:
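qHTS titration format: primary MIPE 0.78 nM-46 µM (11 pts), NPC 0.59 nM-46 µM; confirmation 11 pts. 48 h, CTG luminescence.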

The nature of assay [12]: qHTS of pediatric cancer cell lines to identify multiple opportunities for drug repurposing: Confirmatory screen for SK-N-MC cells (AID 1347111).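 Also: potency is read from the fitted curve at half-maximal effect; cells exposed to compound for 48 h before the readout; nearly all actives have a fitted effect of over 70% in size.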 The note with it: SK-N-MC cell viability; series mostly up to 45.9 µM. In short, it runs like this: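 Metabolically active cells were quantified by ATP-dependent luminescence (CellTiter-Glo, 15 min at room temperature) following 48 h treatment. Cells had been plated at 500-1,000 per well and settled for 5 h beforehand.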

Assay [13] in a line: qHTS of pediatric cancer cell lines to identify multiple opportunities for drug repurposing: Confirmatory screen for BT-12 cells (AID 1347112). Also: potency is read from the fitted curve at half-maximal effect; nearly all actives have a fitted effect of over 55% in size. The note with it: BT-12 rhabdoid tumor cells, viability; series mostly up to 45.9 µM. The gist of the method:
as §2

A short description of assay [14]: qHTS of pediatric cancer cell lines to identify multiple opportunities for drug repurposing: Confirmatory screen for LAN-5 cells (AID 1347113). Also: potency is read from the fitted curve at half-maximal effect; nearly all actives have a fitted effect of over 65% in size. The note with it: LAN-5 neuroblastoma cell viability; series mostly up to 45.9 µM. In short, it runs like this:
as §2

Assay [15] in a line: qHTS of pediatric cancer cell lines to identify multiple opportunities for drug repurposing: Primary screen for SK-N-SH cells (AID 1347098). Also: nearly all actives have a fitted effect of over 65% in size. Also: potency is read from the fitted curve at half-maximal effect. The note with it: SK-N-SH viability, CellTiter-Glo luminescence, 48 h; series mostly up to 57 µM. In short, it runs like this: as §3
The nature of assay [16]: qHTS of pediatric cancer cell lines to identify multiple opportunities for drug repurposing: Primary screen for Rh18 cells (AID 1347102). Also: nearly all actives have a fitted effect of over 65% in size. The note with it: Rh18 rhabdomyosarcoma viability, CellTiter-Glo luminescence, 48 h; series mostly up to 46 µM. In short, it runs like this: as §2
Assay [17] is described as follows: qHTS of pediatric cancer cell lines to identify multiple opportunities for drug repurposing: Primary screen for control Hh wild type fibroblast cells (AID 1347106).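 Also: a drop in luminescence marks cytotoxicity and a rise apparent proliferation; nearly all actives have a fitted effect of over 55% in size.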 The note with it: Hh wild-type fibroblast viability, CellTiter-Glo luminescence, 48 h; series mostly up to 46 µM. The gist of the method:
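Viability after 48 h compound treatment at 37C, 500-1,000 cells/well, read as ATP luminescence with CellTiter-Glo. Primary screens used 11-point (MIPE, 0.78 nM-46 µM) or 8-point (NPC, 0.59 nM-46 µM) final concentrations; follow-up screens used 11-point dilutions.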

A short description of assay [18]: qHTS of pediatric cancer cell lines to identify multiple opportunities for drug repurposing: Primary screen for U-2 OS cells (AID 1347096). Also: nearly all actives have a fitted effect of over 50% in size. The note with it: U-2 OS viability, CellTiter-Glo luminescence, 48 h; series mostly up to 46 µM. In short, it runs like this: as §2
The nature of assay [19]: qHTS of pediatric cancer cell lines to identify multiple opportunities for drug repurposing: Primary screen for MG 63 (6-TG R) cells (AID 1347105). Also: nearly all actives have a fitted effect of over 50% in size. The note with it: MG 63 (6-TG R) viability, CellTiter-Glo, 48 h; series mostly up to 46 µM. In short, it runs like this: as §1
A short description of assay [20]: qHTS of pediatric cancer cell lines to identify multiple opportunities for drug repurposing: Primary screen for Rh41 cells (AID 1347108).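 Also: luminescence drop marks cytotoxic hits; nearly all actives have a fitted effect of over 70% in size.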 The note with it: Rh41 rhabdomyosarcoma viability, CellTiter-Glo luminescence, 48 h; series mostly up to 46 µM. The gist of the method: as §1

For `CC[C@]1(O)C[C@@H]2CN(CCc3c([nH]c4ccccc34)[C@@](C(=O)OC)(c3cc4c(cc3OC)N(C)[C@H]3[C@@](O)(C(=O)OC)[C@H](OC(C)=O)[C@]5(CC)C=CCN6CC[C@]43[C@@H]65)C2)C1`, the Potency in [1] was 43.7 nM (active) and 174 nM (active); in [2] it was 0.188 µM (active); in assay [3], 42.2 nM (active) and 168 nM (active); in assay [4], 1.33 µM (active); in [5], 0.133 µM (active); in assay [6], 43.7 nM (active) and 347 nM (active). Further, the Potency in assay [7] was 30.9 nM (active) and 138 nM (active); in assay [8], 21.1 nM (active) and 211 nM (active); in [10], 1.31 µM (active); in assay [11] it was 32.9 nM (active) and 36.9 nM (active); in assay [12] it was 657 nM (active) and 737 nM (active); in [13], 1.65 µM (active) and 1.85 µM (active). Further, the Potency in assay [14] is 2.33 µM (active). In addition, in assay [9], the Potency result is “inactive”.
For the compound `O=C(N[C@@H](c1ccccc1)[C@@H]1CCCCN1)c1cccc(C(F)(F)F)c1Cl`, the Potency in assay [1] was 19.3 µM (active); in assay [2], 7.43 µM (active); in assay [15], 21.5 µM (active); in assay [5], 18.7 µM (active). For the same compound, the Potency result in assay [3], in assay [4], in assay [16], in [17] and in assay [9] was “inactive” in each case.
Regarding `NC(=O)c1cnc(-c2ccc(C3(N)CCC3)cc2)c(-c2ccccc2)c1`, the Potency entry in assay [1], in assay [2], in assay [16], in [17] and in assay [9] was “inactive” each time. Besides, in assay [7], the Potency is 2.73 µM (active).
Take `Cc1nnc(C(C)C)n1C1C[C@H]2CC[C@@H](C1)N2CC[C@H](NC(=O)C1CCC(F)(F)CC1)c1ccccc1` (stereo partly specified): the Potency entry in assay [1], in assay [18], in assay [3], in assay [15], in [6] and in assay [16] was “inactive” each time. Further, the Potency entry in assay [7], in assay [19], in [17], in assay [9], in [20] and in assay [11] was “inactive” in each case. The Potency is 18.7 µM (active) in [4], 7.37 µM (active) in [10] and 7.37 µM (active) in [12].
As for `C[N+](C)(C)CCCCCC[N+](C)(C)C`, the Potency entry in assay [1], in [2], in [3], in assay [4], in [6] and in assay [16] was “inactive” each time. Moreover, the Potency result in assay [7], in [8], in assay [19], in assay [17], in assay [9] and in assay [20] was “inactive” throughout.
For the compound `CC(=O)CCCCn1c(=O)c2c(ncn2C)n(C)c1=O`, the Potency result in assay [1], in assay [2], in assay [3], in assay [5], in assay [6] and in assay [16] was “inactive” throughout. For the same compound, the Potency result in [7], in [8], in [19], in assay [17], in assay [9] and in [20] was “inactive” throughout.
Regarding `CNC(=O)c1ccc2cc(C3(O)CCn4cncc43)ccc2c1` (stereo unspecified), the Potency result in assay [1], in assay [2], in assay [15], in assay [6], in assay [16] and in [7] was “inactive” each time. For the same compound, the Potency entry in assay [8], in [19], in assay [17], in assay [9] and in assay [20] was “inactive” in each case.
Take `CCCCC1C(=O)N(c2ccccc2)N(c2ccccc2)C1=O`: the Potency result in assay [1], in assay [2], in assay [15], in [4], in assay [5] and in [6] was “inactive” throughout. For the same compound, the Potency entry in assay [16], in assay [7], in assay [8], in assay [17], in [9] and in assay [20] was “inactive” in each case.
